An excerpt weighted towards active compounds, which were near 3% of everything screened.
PAFAH1B2 FP inh = inhibitors of human PAFAH1B2 | P68402 | recombinant PAFAH1B2, FP-rhodamine activity probe, fluorescence polarization | inhibition, % at 3.39 µM | 340,000 tested, 1.2% active;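 active = inhibition above the mean of all tested compounds plus 3 SD, cut at about 24% in these data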;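 also: 0% = enzyme with DMSO and 100% = wells lacking PAFAH1B2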
Target sequence (P68402 whole entry, looked up): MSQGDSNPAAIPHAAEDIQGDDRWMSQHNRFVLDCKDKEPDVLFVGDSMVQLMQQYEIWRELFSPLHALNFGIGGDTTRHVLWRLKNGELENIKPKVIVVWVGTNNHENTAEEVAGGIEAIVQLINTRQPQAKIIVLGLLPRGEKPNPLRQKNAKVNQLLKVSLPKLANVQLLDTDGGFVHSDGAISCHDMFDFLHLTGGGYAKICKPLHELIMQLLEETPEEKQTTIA
PAFAH1B3 FP inh = inhibitors of human PAFAH1B3 | Q15102 | recombinant PAFAH1B3, FP-rhodamine probe, fluorescence polarization | inhibition, % at 3.39 µM | 340,000 tested, 0.28% active | AID 492972;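 active = inhibition above the screen-wide average of all tested compounds plus 3 SD, cut at about 25% in these data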;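 also: 0% = enzyme with DMSO only and 100% = wells lacking PAFAH1B3 protein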
pPAFAH FP inh = pPAFAH (human) enzyme inhibition | inhibition, % at 3.39 µM | 330,000 tested, 1.5% active | recombinant pPAFAH, FP-rhodamine probe fluorescence polarization | Q13093;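 active = inhibition above the mean inhibition across the screen plus 3 SD, cut at about 25% in these data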;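 also: inhibitors block binding of the rhodamine activity-based probe so polarization drops; 0% = enzyme with DMSO and 100% = wells lacking pPAFAH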
Target sequence (Q13093 whole entry, looked up): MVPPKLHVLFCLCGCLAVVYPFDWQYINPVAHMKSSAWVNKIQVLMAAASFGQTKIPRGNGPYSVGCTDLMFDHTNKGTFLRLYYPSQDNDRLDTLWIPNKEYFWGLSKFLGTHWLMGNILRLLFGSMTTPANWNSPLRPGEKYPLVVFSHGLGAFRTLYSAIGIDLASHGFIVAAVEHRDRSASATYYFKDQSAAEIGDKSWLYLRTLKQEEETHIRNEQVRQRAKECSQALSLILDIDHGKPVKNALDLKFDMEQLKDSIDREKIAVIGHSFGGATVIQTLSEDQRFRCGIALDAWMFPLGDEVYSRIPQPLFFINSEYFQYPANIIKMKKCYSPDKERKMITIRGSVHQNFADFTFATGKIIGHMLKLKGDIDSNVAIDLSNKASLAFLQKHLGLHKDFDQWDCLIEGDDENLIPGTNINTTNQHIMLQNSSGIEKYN
PAFAH2 FP inh = PAFAH2 (human) inhibition | recombinant PAFAH2, FP-rhodamine activity probe, fluorescence polarization | inhibition, % at 3.39 µM | 340,000 tested, 0.99% active | AID 492956;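 active = inhibition above the mean over all tested compounds plus 3 SD, cut at about 30% in these data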;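 also: inhibitors block probe labeling of enzyme so polarization drops; 0% = enzyme with DMSO and 100% = wells lacking PAFAH2 protein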
PP5 primary = PP5 (human) phosphatase inhibition; purified PP5c, OMFP substrate fluorescence; 320,000 tested, 0.18% active; inhibition, % at 6.7 µM;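 active = inhibition above the campaign's mean inhibition across all tested compounds plus 3 SD, cut at about 9.5% in these data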;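 also: 0% = DMSO only and 100% = 100 µM cantharidin control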
CTSL1 counter = counter-screen for PFM18AAP inhibitors: inhibitors of F. hepatica cathepsin L1. AID 1906. inhibition, % at 5.96 µM. 300,000 tested, 0.49% active. recombinant F. hepatica cathepsin L1, Z-Leu-Arg-MCA fluorescence;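 active = inhibition above the mean of all tested compounds plus 3 SD, set per screening campaign, cut at about 17% in these data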;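 also: 0% = plate median of test compound wells and 100% = 1 µM Z-Phe-Ala-diazomethylketone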
PAFAH1B3 conf FP = PAFAH1B3 (human) inhibition, confirmed. inhibition, % at 3.39 µM. AID 493032. recombinant PAFAH1B3, FP-Rh activity-based probe, fluorescence polarization. shares compounds with PAFAH1B3 FP inh. 390 tested, 30% active;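 active = average inhibition over triplicate runs above the hit cutoff set in the earlier primary screen, cut at about 25% in these data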;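 also: 0% = enzyme with DMSO and 100% = wells lacking PAFAH1B3 protein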
An asterisk follows results filed as active; x = no result given; ! = repeats disagree.

SMILES | PAFAH1B2 FP inh | PAFAH1B3 FP inh | pPAFAH FP inh | PAFAH2 FP inh | PP5 primary | CTSL1 counter | PAFAH1B3 conf FP
COc1cccc(C(=O)OCC(=O)N2CCc3ccccc3C2)c1OC | x | x | 10 | x | x | x | x
O=C1/C(=C/c2ccccc2Cl)SC(=S)N1CCCC(=O)N(CCO)c1ccccc1 | 8 | 10 | 11 | 5 | 1 | 2 | x
Cn1nccc1C(=O)OCC(=O)Nc1ccc(S(N)(=O)=O)cc1 | 3 | -3 | 0 | -4 | 1 | -3 | x
Cc1cc(Nc2ccccc2)nn1C(=O)c1ccccc1 | 6 | 17 | 13 | 6 | 6 | -3 | x
COc1ccc(-c2cc(=O)oc3cc(OCC(=O)NCC4CCC(C(=O)O)CC4)ccc23)cc1 (configuration not stated) | 5 | 9 | -1 | 1 | 3 | 0 | x
COc1ccc(C(=O)NC(=O)COC(=O)c2ccc3ncsc3c2)cc1 | x | x | -3 | x | 5 | -2 | x
CC(C)C[C@H](NC(=O)OC(C)(C)C)C(=O)N[C@@H](CO)[C@H](O)[C@@H]1C[C@@H]1C(=O)N(C)C | 0 | 2 | 8 | 1 | 3 | 13 | x
NS(=O)(=O)c1ccc(Nc2nc(-c3ccc(F)cc3)cs2)cc1 | x | x | 14 | x | 6 | 2 | x
CC(=O)c1ccc(NC(=O)CNC2CCCCC2)cc1 | 16 | 30* | -11 | 22 | -6 | 2 | 6
N#Cc1cc2ccc(N3CCOCC3)cc2cc1C#N | 7 | 60* | 9 | 18 | 2 | 2 | 15
COC(=O)Cc1ccc(OC(=O)c2cccc(S(=O)(=O)N3CCN(C)CC3)c2)cc1 | 18 | 5 | 6 | -5 | -3 | 0 | x
O=C(CN1C(=O)NC(c2ccccc2)(c2ccccc2)C1=O)NCCNCCO | 0 | 8 | 6 | 1 | 0 | -3 | x
O=C(NCCC1CCCCN1S(=O)(=O)c1ccccc1)C(=O)NCc1ccncc1 (configuration not stated) | 2 | 5 | 4 | 2 | 1 | 8 | x
Cc1cc(C)c[n+](C2=C([O-])c3ccccc3C(=O)/C2=N\S(=O)(=O)c2cccs2)c1 | 4 | 33* | 10 | 9 | 0 | 13 | 23
C[n+]1c2cc(N)ccc2cc2ccc(N)cc21 | 13 | 33* | x | 18 | x | x | 28*!
Cc1cccc(C2Nc3cccc4cccc(c34)N2)c1 | 9 | 31* | 4 | 6 | 2 | -6 | 9
CCOC(=O)c1c2c(n(C)c1C)C(=O)C(=O)c1ccc(Br)cc1-2 | 8 | 36* | -3 | 22 | 2 | 66* | 21
c1cc2c3c(cccc3c1)NC(c1ccc3c(c1)OCO3)N2 | 13 | 28* | 0 | 14 | 2 | -1 | 10
Fc1ccc2nc(Nc3nc4cc5c(cc4s3)OCO5)sc2c1 | 23 | 43* | 24 | -32 | -1 | -1 | 44*
N#CC(C#N)=C1C=C2C=C(N3CCOCC3)CCC2CC1 (configuration not stated) | 18 | 34* | x | 27 | x | x | 14
N=C1/C(=C/c2ccc(-c3cccc(C(=O)O)c3)o2)C(=O)N=C2SC(CC(=O)N3CCOCC3)=NN12 | 11 | 30* | 14 | 14 | 0 | 1 | 17
CCOC(=O)c1c(C)oc2c1c(C=NCc1ccccn1)c(O)c1ccccc12 | 13 | 56* | x | 16 | x | x | 17
O=C1OC2(CCCCC2)OC(=O)C1=CNc1nccs1 | 2 | 2 | -1 | 18 | 2 | 2 | x
Cc1nc(N)sc1-c1csc(Nc2cccc(C(=O)O)c2)n1 | 11 | 29* | x | 9 | x | x | 8
Cc1ccc(NC2=CC(=O)C(=O)c3ccccc32)c(C)c1 | 6 | 40* | 3 | 5 | 6 | x | 17
SMILES | PAFAH1B2 FP inh | PAFAH1B3 FP inh | pPAFAH FP inh | PAFAH2 FP inh | PP5 primary | CTSL1 counter | PAFAH1B3 conf FP
Cc1ccccc1CNC(=O)CCC(=O)N1CCOc2ccc(Cl)cc21 | 0 | -2 | 9 | -33 | 0 | 0 | x
Cc1nc(C(=O)N2CCC(n3nccc3NC(=O)Nc3ccccc3Cl)CC2)cs1 | 2 | 5 | 2 | -8 | 2 | -2 | x
O=C(CSc1nc2ccccc2c(=O)n1-c1ccccc1)NCC1CCCO1 (configuration not stated) | 5 | 8 | 2 | 10 | 4 | -2 | x
O=c1cc[nH]c2c1ccc1c(=O)cc[nH]c12 | 9 | 31* | 12 | 1 | -1 | 3 | 80*
CC1=NN(c2nc(-c3ccc(C)cc3)cs2)C(=O)C1N=Nc1cccc(O)c1 (configuration not stated) | 10 | 26* | 20 | 18 | 0 | 2 | 15
O=S(=O)(Nc1c(S(=O)(=O)c2ccccc2)c2nc3ccccc3nc2n1C1CCCCC1)c1ccccc1 | 21 | 60* | 20 | 10 | 2 | -1 | 9
O=C(CCl)Nc1c(C(=O)Nc2ccc3c(c2)OCCO3)oc2ccccc12 | 1 | 26* | 14 | 6 | 4 | 58* | 30*
CC(C)n1c(SCC(=O)NC2CC2)nnc1-c1ccco1 | -2 | 4 | 3 | -5 | 1 | -2 | x
O=C1C=C(O)c2[nH]c(=O)ccc2C1=O | 21 | 53* | x | 14 | x | x | 16
Cc1cccc(Cn2nnc3c2C(=O)c2ccccc2C3=O)c1 | 10 | 30* | 1 | 7 | 2 | 19* | 9
COCCCNC(=S)N1CCCN(c2nc3cc(C)c(C)cc3cc2C#N)CC1 | 10 | 26* | -1 | 2 | 2 | -4 | 4
CC1=NN(c2ccc(C(=O)O)cc2)C(=O)/C1=C/c1ccc(-c2ccccc2F)o1 | 5 | 15 | 5 | 10 | 1 | 0 | x
COc1ccccc1NC1=C(N2CCCCC2)C(=O)c2ccccc2C1=O | 7 | 42* | -7 | 13 | 7 | 62* | 21
CC1C=CCC2C(=O)N(c3ccccc3OC(=O)c3cccs3)C(=O)C12 (configuration not stated) | 4 | -1 | -2 | 2 | 1 | 2 | x
COc1ccc(Cn2c(O)c(/C=N/NC(=O)c3cccnc3)c3ccccc3c2=O)cc1 | 13 | 26* | x | 19 | x | x | 18
O=C(CN1CCN(C(=O)C2CC2)CC1)Nc1ccc(Cl)cc1F | 5 | -2 | x | 0 | x | x | x
Cc1cc(N/N=C/c2c(O)ccc3ccccc23)nc(-c2ccccc2O)n1 | 13 | 30* | 21 | 20 | 5 | 3 | 15
O=C(Cc1ccccc1)c1c[nH]c(C(=O)NCCCn2ccnc2)c1 | x | x | 1 | x | 0 | -3 | x
COc1cc(C(=O)N/N=C/c2ccc3c(c2)c2ccccc2n3C)ccc1O | 14 | 41* | x | -19 | x | x | 16
CCC(C)n1c(NC(=O)c2ccccc2)c(C#N)c2nc3ccccc3nc21 (configuration not stated) | 2 | 35* | 14 | -2 | 6 | 2 | 8
O=C(CCc1c[nH]c2ccccc12)N1CCN(S(=O)(=O)c2ccc(F)cc2)CC1 | 7 | 1 | x | -1 | x | x | x
ON=C1c2ccccc2-c2ccccc21 | 2 | 35* | 1 | 2 | 4 | 0 | 28*
CC(CNC(=O)CN1C(=O)COc2ccc(S(=O)(=O)N3CCCCC3)cc21)c1ccccc1 (configuration not stated) | 20 | 4 | -2 | 2 | 3 | 5 | x
O=c1cc(CCl)nc2sc3ccccc3n12 | -3 | 60* | 7 | -1 | -2 | 1 | 73*

Source: PubChem
